AmpC inh no det – inhibitors of E. coli AmpC beta-lactamase without detergent; P00811; AmpC nitrocefin hydrolysis, absorbance 480 nm, no detergent; Potency, µM (series often up to 28.7 µM), without a hit: at the highest dose activity change, negative = inhibition; actives 1.8% (n = 71,000); further: % of control where 0% means no effect
Target sequence (P00811 whole entry, looked up): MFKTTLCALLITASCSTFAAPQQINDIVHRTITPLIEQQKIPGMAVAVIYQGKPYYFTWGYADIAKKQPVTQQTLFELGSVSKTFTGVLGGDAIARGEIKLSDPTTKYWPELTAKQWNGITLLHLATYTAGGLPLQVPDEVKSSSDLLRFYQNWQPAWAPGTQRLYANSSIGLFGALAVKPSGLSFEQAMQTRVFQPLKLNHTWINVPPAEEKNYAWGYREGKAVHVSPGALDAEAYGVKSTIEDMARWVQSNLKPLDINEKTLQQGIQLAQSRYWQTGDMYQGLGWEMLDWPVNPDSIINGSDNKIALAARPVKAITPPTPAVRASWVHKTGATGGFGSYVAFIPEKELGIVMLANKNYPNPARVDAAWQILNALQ
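AmpC in 20 mM phosphate buffer pH 7.0 was preincubated 15 min at room temperature with compounds. Nitrocefin (800 uM stock) was then added and hydrolysis followed at 480 nm every 20 s for 4 min.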
Anthrax LT inh – blocks cellular internalization of anthrax lethal toxin. Cells, anthrax lethal toxin internalization, FRET ratio (460/530). Potency, µM (titrated, usually from 40 µM), without a hit: top-dose activity change, negative = inhibition, hits mostly inhibitors. actives 0.67% (n = 70,000); further: on the % scale 0 is the no-effect control and ±100 the full control effect; nearly all actives have a fitted effect of over 50% in size
Prx2 Sm inh – blocks S. mansoni peroxiredoxin 2 enzymatic activity; S. mansoni Prx2 activity coupled to TGR/GSH (TGR is thioredoxin glutathione reductase), NADPH fluorescence loss, qHTS; Potency, µM; actives 0.07% (n = 65,000)
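qHTS, coupled TGR/Prx2 format; 15 min compound preincubation at RT; reaction started with H2O2 (2.5 mM aliquot); kinetic NADPH fluorescence decrease, ex 365/em 450 nm.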
AmpC det inh – AmpC beta-lactamase inhibition, detergent assay; AID 584; P00811; actives 0.09% (n = 71,000); purified AmpC, nitrocefin hydrolysis with detergent; Potency, µM (series often up to 28.7 µM), for inactives: at the top dose activity change, negative = inhibition; active means well fitted curve in the direction sought with a large enough effect; inconclusive means small, poorly fitted or top-dose-only effect; further: on the % scale 0 is the no-effect control and ±100 the full control effect
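E. coli AmpC (5.3 nM) in 20 mM phosphate pH 7.0 with 0.01% Triton X-100, preincubated 15 min RT with compound; nitrocefin (2 uL of 800 uM stock) hydrolysis followed by 480 nm absorbance every 20 s over 4 min.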
Starred values were filed as active, the others as inactive; ? = inconclusive; . = not tested or not shown; ! = not active in a repeat; [ ] = dose if it differs, or a comment. Sampled rows, rich in hits. Any-hit rate of the full collection: about 2.6%. Unless noted, the call rests on the fitted dose curve. Potency means the concentration at half of the fitted maximal effect.

SMILES	AmpC inh no det	Anthrax LT inh	Prx2 Sm inh	AmpC det inh
COc1cccc(Cn2c(=O)c(-c3ccc(Cl)cc3)nc3cnc(N4CCNCC4)nc32)c1	72%	?	>57	1%
CN(C)c1oc(-c2ccccc2Cl)nc1S(=O)(=O)c1ccccc1	4µM*[single pt active]	-22%	>57	11%
C[C@@H]1[C@H]2CC[C@@H]3[C@@H]4CC=C5C[C@@H](N(C)C)CC[C@]5(C)[C@@H]4CC[C@@]32CN1C	13%[12.8 µM]	4µM*	>57	-1%[12.8 µM]
Cc1cnc(CNc2cc(-c3ccccc3C)ncn2)cn1	30%	6%	>57	8%
CCOC(=O)C1CCCN(c2c(Nc3ccc(C)c(C)c3)c(=O)c2=O)C1 (stereo not drawn)	3.2µM*[single pt active]	?	>57	13%
O=C(C1CCC(CNc2c(N3CCCCC3)c(=O)c2=O)CC1)N1CCCCC1 (stereo not drawn)	4µM*[single pt active]	-6%	>57	11%
NCOC(=O)Cc1ccc(Br)cc1	7%[5.75 µM]	-3%[8 µM]	>57	-9%[5.75 µM]
COCCn1c(=O)c(-c2cccs2)nc2cnc(N3CCNCC3)nc21	67%	?	>57	1%
CC(=O)[C@@H]1CC[C@@H]2[C@@H]3CC=C4C[C@H](OS(=O)(=O)O)CC[C@@]4(C)[C@H]3CC[C@]21C	-12%	?	>57	-4%
CC1=C(C(=O)OC(C)C)C(c2cccc(F)c2)n2ncnc2N1 (stereo not drawn)	4µM*[single pt active]	?	>57	14%
CN(CC(CC(=O)Nc1nncs1)c1ccccc1)S(=O)(=O)c1ccccc1 (stereo not drawn)	4µM*[single pt active]	5%	>57	9%
Cn1c(SCC(=O)NCc2ccc3c(c2)OCO3)nc2scc(-c3cccs3)c2c1=O	16µM*[single pt active]	-9%	>57	-4%
Cc1ccc(-c2nc(CS(=O)CC(=O)NCc3ccccn3)c(C)o2)cc1 (stereo not drawn)	4µM*[single pt active]	-9%	>57	12%
O=C(Nc1ccc(N2CCN(C(=O)c3ccco3)CC2)c(Cl)c1)c1cc2ccccc2o1	18%	?	>57	-4%
COc1cccc(-c2nc(CS(=O)CC(=O)NCc3ccccc3)c(C)o2)c1 (stereo not drawn)	4µM*[single pt active]	-1%	>57	13%
N#Cc1c(-c2ccc(Cl)cc2Cl)nc2n(c1=O)CCS2	10µM*[single pt active]	?	>57	0%
COc1ccc(-c2cc(C(F)(F)F)nc(S(=O)(=O)CCC(=O)N3CCOCC3)n2)cc1	67%	?	>57	4%
COc1cc2cc3c4c(cc(OC)c(OC)c4c2cc1OC)CCN3C	126%	?	>57	1%
O=C(C1CC(c2ccc(F)cc2)=NO1)N1CCc2ccccc2C1 (stereo not drawn)	4µM*[single pt active]	?	>57	12%
CCCC1C(c2ccco2)NC(c2ccco2)CC1(C)O (stereo not drawn)	-10%	10µM*	>57	-3%
c1cc(CCN2CCCCC2)ccn1	-8%[5.75 µM]	4%[8 µM]	>57	-4%[5.75 µM]
CCc1nc2ccccc2c(C(=O)OCC(=O)Nc2ccc(S(=O)(=O)N3CCOCC3)cc2)c1C	52%	13µM*	>57	-3%
CN(N=O)C(=O)N[C@H]1C(O)OC(CO)[C@@H](O)[C@H]1O (stereo partly drawn)	10%	?	>26	0%
Cc1nc2cncnc2n(C2CC2)c1=O	47%	-6%	>57	0%
C[C@H]1[C@H](NC(=O)/C(=N/OC(C)(C)C(=O)O)c2csc(N)n2)C(=O)N1S(=O)(=O)O (stereo in doubt)	0.00079µM*	-3%[3.58 µM]	>57	0.002µM*
SMILES	AmpC inh no det	Anthrax LT inh	Prx2 Sm inh	AmpC det inh
O=S(=O)(c1ccccc1)N1CCC[C@@]2(CCN(c3ccncc3)C2)C1	11%	-7%	>57	5%
CCc1ccc(N2CC34C=CC(O3)C(C(=O)OC)C4C2=O)cc1 (stereo not drawn)	4µM*[single pt active]	-14%	>57	6%
Ic1ccccc1CN[C@@H]1C2CCN(CC2)[C@H]1C(c1ccccc1)c1ccccc1	91%	16µM*	>57	0%
CN[C@H]1[C@@H](O)[C@@H](NC)[C@@H]2O[C@@]3(O)C(=O)C[C@@H](C)O[C@H]3O[C@H]2[C@H]1O	-11%[12.8 µM]	0%[3.58 µM]	>57	0%[12.8 µM]
CO[C@@H]1/C=C\CC(=O)N2CCC[C@@H]2C(=O)OC[C@@H](C)C(=O)OC[C@H]1C	.	1%[8 µM]	.	.
CCC(C)C(=O)Nc1nc2c(s1)C(=O)CC(C)(C)C2 (stereo not drawn)	4µM*[single pt active]	9%	>57	11%
Cc1ccc(NC(=O)NCCCN2CCOCC2)cc1	-4%	-4%	>57	-5%
O=C1CC(O)(C(F)(F)F)Oc2c1ccc1ccccc21 (stereo not drawn)	-21%	10µM*	.	0%
CCOC(=O)c1c(NC(=O)c2noc3c2CCCC3)sc(C)c1C	13%	8%	>57	2%
